Reference: PubChem BioAssay AID1259418 (Broad Institute, 2018)
Out of some 3,400 compounds screened, about 840 (25%) were called active. About 11% were inconclusive and are not listed. These entries were drawn from the full list. Entries with a potency or affinity are not part of this list. A number with no mark means an inactive call.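 The calls were made as follows: active = fitted half-maximal concentration of signal decrease at or below twice the sample's top tested concentration; inconclusive = flat curve between -70 and -30 percent, or poor fit; inactive = flat within 30 percent, signal rise, or potency above limit.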

Assay: inhibitors of Toxoplasma growth in IFN-γ-primed HeLa – cell-based, ME49Luc, luciferase, 72 h, dose response (AID 1259418)
Settings: T. gondii ME49Luc in IFN-y HeLa, stronger effect = lower value, -100% = high-dose IFN-γ control wells; at 19.5 µM unless noted

In order of falling max activity:
1. Cc1ccc(-c2nc3c(s2)CN(C(=O)Nc2ccccc2C(F)(F)F)CC3)cc1  101% [at 10 µM]
2. Cc1ccc(Nc2ncnc3c2cnn3-c2ccc(Cl)cc2)cc1  81.3% [at 10 µM]
3. COC(=O)c1ccc(NC(=O)Nc2ccc(-c3nc(-c4ccccc4)co3)cc2)cc1  75.7% [at 10 µM]
4. CN1C(=O)CCc2cc(NC(=O)c3ccsc3)ccc21  74.1% [at 10 µM]
5. Cc1cccc(-c2noc(-c3ccc(N4CCC(N5CCCCC5)CC4)nc3)n2)c1  26.5% [at 10 µM]
6. CCc1cc(C(=O)Nc2ccc(C)cc2-c2cc(C)[nH]n2)c2c(C)noc2n1  19.5% [at 10 µM]
7. COc1ccc(CNC(=O)CC2N=C3c4ccccc4N=C(SCc4ccccc4F)N3C2=O)cc1 (stereo not given)  17.8% [at 10 µM]
8. COc1ccccc1-c1nc(C)c(-c2ccc(SCc3cccc(C)c3)nn2)s1  12.4% [at 10 µM]
9. COc1ccccc1-c1nc(C)c(-c2ccc(SCC(=O)OCc3ccccc3)nn2)s1  8.29% [at 10 µM]
10. O=C(Cn1cccc1-c1nc(-c2ccccc2)cs1)N1CCC(N2CCCCC2)CC1  7.65% [at 10 µM]
11. COc1ccc(NC(=O)CN2CCC3(CC2)N=C(c2ccc(F)cc2)C(=O)N3)cc1OC  -16.1% [at 10 µM]

In order of rising max activity:
1. CN1C(=O)CCc2cc(NC(=O)c3ccncc3)ccc21  -16.2% [at 2.6 µM]
2. CC1CCCN(c2nc(-c3ccc(Cl)cc3)nc3ccccc23)C1 (stereo not given)  -6.84% [at 2.6 µM]
3. CCCCNC(=O)CC1N=C2c3ccccc3N=C(SCc3ccc(F)cc3)N2C1=O (stereo not given)  8.45% [at 2.6 µM]
4. Cc1ccc(NC(=O)N2CCN(Cc3nc(-c4ccccc4C)oc3C)CC2)cc1  9.16% [at 2.6 µM]
5. O=C(Nc1ccc(-c2nc(-c3ccccc3)co2)cc1)Nc1cc(F)ccc1F  10.9% [at 2.6 µM]
6. Cc1ccc(C)c(-c2coc(-c3ccc(NC(=O)c4ccccc4)cc3)n2)c1  11.8% [at 2.6 µM]
7. CCC(C(=O)N1CCC[C@@H]1C(=O)NCCc1csc(-c2ccccc2)n1)c1ccccc1 (stereo not given in full)  13.1% [at 2.6 µM]
8. Cc1ccc(-c2coc(-c3ccc(NC(=O)c4ccc(Br)o4)cc3)n2)cc1  38% [at 2.6 µM]

In order of falling max activity:
1. CN1C(=O)CCc2cc(NC(=O)c3ccco3)ccc21  172%
2. Cc1ccc(-c2coc(-c3ccc(NC(=O)Nc4ccc(F)cc4F)cc3)n2)cc1  92.1%
3. O=C(Nc1ccc(-c2nc(-c3ccccc3)co2)cc1)NC1CCCCC1  71.1%
4. Cc1ccc(C)c(-c2coc(-c3ccc(NC(=O)c4cccs4)cc3)n2)c1  62.5%
5. O=C(NCCN1CCCC1)[C@H]1[C@H](CO)[C@H]2Cn3c(cccc3=O)[C@H]2N1Cc1ccccn1  48.1%
6. COc1ccc(C(=O)Nc2ccc(-c3nc(-c4ccc(C)cc4C)co3)cc2)cc1OC  45%
7. Clc1ccccc1-c1nc(NCCN2CCCc3ccccc32)c2ccccc2n1  37.1%
8. C=CCN1C(=O)COC2(CCN(Cc3ccc(C)s3)CC2)C1C (stereo not given)  27.2%
9. Cc1ccc(-c2nc(Cn3nnc(-c4nc(-c5ccc(Br)cc5)no4)c3C)c(C)o2)cc1  26.9%
10. COc1ccc(-c2nc(Nc3cc(C)ccc3C)c3ccccc3n2)cc1  25.6%
11. CNc1ncc(CN(C)C(=O)c2csc(C)n2)cn1  20.8%
12. COc1ccc(C)cc1NC(=O)Nc1ccc(-c2nc(-c3ccc(C)cc3C)co2)cc1  20.4%
13. CCOc1ccccc1-c1nc(CSc2nc3c(c(=O)[nH]2)CN(Cc2ccccc2)CC3)c(C)o1  18.7%
14. Cc1oc(-c2cccc(Cl)c2)nc1CSc1nc2c(c(=O)[nH]1)CN(Cc1ccc(F)cc1)CC2  15.7%
15. Clc1ccccc1CSc1nc(NC2CCCCC2)c2ccccc2n1  13.8%
16. O=C(Nc1ccc(-c2nc(-c3ccccc3)co2)cc1)Nc1cccc(F)c1  13.5%
17. COc1ccc(OC)c(NC(=O)N2CCc3nc(-c4ccc(C)cc4)sc3C2)c1  13.3%
18. COC[C@H]1CN(C)C[C@]12CCN(C(=O)c1cc3ccccc3s1)C2  13.1%
19. O=C(NCCc1csc(-c2ccccc2)n1)[C@H]1CSCN1C(=O)Cc1cccs1  12.6%
20. Cc1nc(-c2ccc(F)cc2)sc1-c1ccc(SCCN2CCCCCC2)nn1  9.96%
21. CCCNC(=O)N1CCN(Cc2nc(-c3ccc(OCC)cc3)oc2C)CC1  7.68%
22. COc1ccc(OC)c(NC(=O)N2CCc3nc(-c4ccccc4)sc3C2)c1  6.12%
23. O=C(Nc1ccc(Br)cc1)Nc1ccc(-c2nc(-c3ccccc3)co2)cc1  -11.6%
24. CCCNC(=O)N1[C@H](C#N)[C@H](c2ccc(-c3ccccc3F)cc2)[C@H]1CO  -14.6%
25. Cc1ccc(-c2nc(CN3CCN(C(=O)Nc4cccc(C)c4)CC3)c(C)o2)cc1  -23.6%
26. COc1ccc(CNC(=O)CC2N=C3c4ccccc4N=C(SCc4ccc(C)cc4C)N3C2=O)cc1 (stereo not given)  -42%

In order of rising max activity:
1. Cc1ccc(-c2nc(CN3CCN(C(=O)NC(C)C)CC3)c(C)o2)cc1  -10.1% [at 0.35 µM]
2. COc1ccc(C(=O)Nc2ccc(-c3nc(-c4cc(C)ccc4C)co3)cc2)cc1OC  9.52% [at 0.35 µM]
3. COc1ccc(CC(=O)Nc2ccc(-c3nc(-c4ccc(C)cc4)co3)cc2)cc1  16.4% [at 0.35 µM]
4. Cc1ccc(-c2coc(-c3ccc(NC(=O)c4cccs4)cc3)n2)cc1  20.5% [at 0.35 µM]

In order of falling max activity:
1. Cc1nc(OCC(=O)Nc2cccc(Cl)c2C)c2ccccc2n1  33.5% [at 0.16 µM]
2. Cc1ccc(-c2nc(CN3CCN(C(=O)Nc4ccc(Cl)cc4)CC3)c(C)o2)cc1  22.8% [at 0.16 µM]
3. CCc1nc(OCC(=O)Nc2cc(Cl)c(OC)cc2OC)c2ccccc2n1  17% [at 0.16 µM]
4. COCCCNC1=NCCNC12CCN(S(=O)(=O)c1ccc(C)c(C)c1)CC2  15.1% [at 0.16 µM]
5. Cc1ccc(NC(=O)N2CCN(Cc3nc(-c4ccc(C)cc4)oc3C)CC2)cc1  13.6% [at 0.16 µM]
6. COc1ccc(-c2ccc(OCCNC(=O)c3sc(-c4ccccc4)nc3C)nn2)cc1  13.2% [at 0.16 µM]
7. COc1ccccc1NC(=O)Nc1ccc(-c2nc(-c3cc(C)ccc3C)co2)cc1  9.93% [at 0.16 µM]
8. COc1cc(C(=O)Nc2ccc(-c3nc(-c4cc(C)ccc4C)co3)cc2)cc(OC)c1OC  -22.7% [at 0.16 µM]

`O[C@H](CNC[C@@H](O)[C@H]1CCc2cc(F)ccc2O1)[C@@H]1CCc2cc(F)ccc2O1` gave a max activity of -7.92% [at 0.3 µM].

In order of falling max activity:
1. CCC(=O)N1CCC2(CC1)Nc1cc(F)ccc1-n1cccc12  8.79% [at 0.68 µM]
2. Cc1ccc2c(c1)cc(S(=O)(=O)c1ccccc1)c(=O)n2CC(=O)NCc1ccccc1Cl  7.82% [at 0.68 µM]
3. O=C1CCc2cc(NC(=O)C3CCC3)ccc2N1  -4.89% [at 0.68 µM]
4. Cc1ccc2c(c1)cc(S(=O)(=O)c1ccccc1)c(=O)n2CC(=O)N1CCCCC1  -6.78% [at 0.68 µM]
5. COc1cc(NC(=O)Nc2ccc(-c3nc(-c4ccc(C)cc4)co3)cc2)cc(OC)c1OC  -16.6% [at 0.68 µM]
6. CCc1ccc(NC(=O)N2CCN(Cc3nc(-c4ccc(C)cc4)oc3C)CC2)cc1  -17.1% [at 0.68 µM]

In order of rising max activity:
1. Cc1ccc(CN2CCCn3nc(C(=O)N4CCC(N5CCCCC5)CC4)cc3C2=O)cc1  -18.3% [at 5 µM]
2. Cc1ccc2c(c1)cc(S(=O)(=O)c1ccccc1)c(=O)n2CC(=O)N1CCCC1  -8.58% [at 5 µM]
3. Cc1nc(CCNC(=O)C2CCN(C(=O)c3ccc(Br)o3)CC2)cs1  9.93% [at 5 µM]
4. Fc1cccc(-c2noc(-c3ccc(N4CCC(N5CCCCC5)CC4)nc3)n2)c1  21.6% [at 5 µM]
5. COc1cc(C(=O)Nc2ccc(-c3nc(-c4ccc(C)cc4C)co3)cc2)cc(OC)c1OC  27.4% [at 5 µM]

In order of rising max activity:
1. Cc1cccc(C)c1NC(=O)CN1CCC2(CC1)N=C(c1ccc(F)cc1)C(=O)N2  10% [at 1.35 µM]
2. COc1ccc(CNC(=O)CC2N=C3c4ccccc4N=C(SCc4cccc(F)c4)N3C2=O)cc1 (stereo not given)  12.5% [at 1.35 µM]
3. CCOC(=O)c1ccc(NC(=O)N2CCN(Cc3nc(-c4cccc(Cl)c4)oc3C)CC2)cc1  13.5% [at 1.35 µM]
4. Cc1ccc(CSC2=Nc3ccccc3C3=NC(CC(=O)NCc4ccc(F)cc4)C(=O)N23)cc1 (stereo not given)  13.6% [at 1.35 µM]
5. COc1ccc(CNC(=O)CCC2N=C3c4ccccc4N=C(SCc4ccc(C)cc4)N3C2=O)cc1 (stereo not given)  16.4% [at 1.35 µM]

Work on `CCCNC(=O)N1[C@H](C#N)[C@@H](c2ccc(-c3ccccc3F)cc2)[C@H]1CO` yielded a max activity of -20.5% [at 0.6 µM].
